PubChem BioAssay (NCATS)
Inconclusive results are not listed. Entries that show only a call come without a potency. Activity calls are given as the source filed them. Calls come from the whole dose curve; as a rule, active = well fitted inhibition curve with a large enough effect; inconclusive = small, poorly fitted or top-dose-only effect; inactive = flat fitted curve, though single readings scatter.

Each compound was assayed on CRL-7250 (assay: qHTS assay to identify novel small-molecules to repurpose for Merkel cell carcinoma treatment (AID 1296009; note: nearly all actives have a fitted effect of over 60% in size)). Settings: MCC and control cell lines, CellTiter-Glo viability, 72 h; series mostly up to 92 µM.
Method in brief: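 Cell viability, measured as CellTiter-Glo luminescence, was normalized between DMSO and no-cell wells. The cells had been exposed to 8- or 11-point compound dilutions for 72 hr at 37 degree celsius.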
With `O=C(OC(C(F)(F)F)C(F)(F)F)N1CCN(Cc2cccc(Oc3ccccc3)c2)CC1` the Potency was “inactive”. In the case of `O=C(O)C[C@H]1CCC(=O)[C@@H]1C/C=C\CCO`, the Potency is reported as “inactive”. `O=C(Nc1c(-c2cccs2)nc2ccccn12)c1ccc(Cl)cc1` was tested, and the Potency was “inactive”. With `COc1ccc(C(=O)CC(=O)O)c2c1C=CC(C)(C)O2` the Potency was “inactive”. `CC(=O)N(O)CCCCCN1C(=O)CCC1=O` was tested, and the Potency was “inactive”.
